Screens deposited in PubChem by National Center for Advancing Translational Sciences (NCATS).
Pf growth 48h: Primary qHTS for delayed death inhibitors of the malarial parasite plastid, 48 hour incubation; P. falciparum luciferase growth in erythrocytes, 48 h; Potency, µM (titrated, usually from 28.7 µM), for inactives: top-dose activity change, negative = inhibition, usual class: inhibitors; actives 5.9% (n = 310,000); also: potency is read from the fitted curve at half-maximal effect; % is scaled to controls: 0 for no effect and ±100 for the full control effect
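Cell-based growth assay: transgenic P. falciparum expressing firefly luciferase, cultured in red cells within RPMI 1640 containing 0.5% w/v Albumax, 24 mM bicarbonate and gentamycin. A drop in luciferase activity indicates inhibition.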
Shiga inhibitor: A qHTS for Small Molecule Inhibitors of Shiga Toxin; inhibition, % at 38.7 µM; actives 9.2% (n = 290,000); Vero cells, Shiga toxin protein synthesis inhibition reporter; in the data active = inhibition mostly above about 28%, no sharp cut-off; inactive = mostly below about 43%; also: 0% is about no effect
NS1 function inh: qHTS Assay for Inhibitors of Influenza NS1 Protein Function | actives 0.4% (n = 270,000) | Potency, µM (top dose mostly 46.1 µM), for the others: at the top dose activity, positive = more growth; calls by dose curve; also: potency is read from the fitted curve at half-maximal effect; actives are rising curves; nearly all actives have a fitted effect of over 50% in size
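OD600 was taken as the measure of yeast growth restored by compound in an NS1-expressing S. cerevisiae strain. Cells had been washed out of glucose medium and diluted 1:100 into galactose -URA medium, pH 6.0.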
Cycloheximide cs: Cycloheximide Counterscreen for Small Molecule Inhibitors of Shiga Toxin; cell reporter, cycloheximide protein synthesis inhibition counterscreen; AID 2314, 2010; max response, %; actives 12% (n = 300,000); in the data active = max response mostly above about 13%, no sharp cut-off; inactive = mostly below about 14%; also: read at 38.3 µM for the half of the compounds with a filed dose; 0% is about no effect
Sm TGR block: qHTS Assay for the Inhibitors of Schistosoma Mansoni Peroxiredoxins; Potency, µM (top dose mostly 114 µM), for inactives: top-dose activity change, negative = inhibition, usual class: inhibitors; Schistosoma mansoni thioredoxin glutathione reductase (TGR), Q962Y6; actives 3% (n = 360,000); purified TGR, DTNB reduction, TNB absorbance 405 nm; AID 485364, 2010; also: potency is read from the fitted curve at half-maximal effect; % is scaled to controls: 0 for no effect and ±100 for the full control effect; nearly all actives have a fitted effect of over 60% in size
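Kinetic colorimetric format: TGR-catalysed, NADPH-driven DTNB reduction monitored via TNB absorbance. Enzyme dispensed at 20 nM; compound exposure 15 min at room temperature before reaction start.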
Pf growth 96h: Primary qHTS for delayed death inhibitors of the malarial parasite plastid, 96 hour incubation; P. falciparum luciferase reporter growth, 96 h; Potency, µM (top dose mostly 28.7 µM), without a hit: at the highest dose activity change, negative = inhibition, actives largely listed as inhibitors; actives 6.9% (n = 320,000); AID 504834, 2011; also: potency is read from the fitted curve at half-maximal effect; % is scaled to controls: 0 for no effect and ±100 for the full control effect
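Infected RBCs, 2% Hct / 0.05% parasitemia final; luciferase-reporter P. falciparum; cpd 96 h, 37 C, 5% CO2; luciferase detection reagent; luminescence.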
Active calls of the source: *; ? = inconclusive; · = no result shown; + = active, no number. The list is not random: actives were taken first. Their share in the collection is about 21%. Unless noted, calls follow the shape of the dose curve; as a rule, active = well fitted curve in the direction sought with a large enough effect; inconclusive = small, poorly fitted or top-dose-only effect, or another doubt; inactive = no such curve, though single readings can be large; an effect the other way counts as inactive or inconclusive.

SMILES | Pf growth 48h | Shiga inhibitor | NS1 function inh | Cycloheximide cs | Sm TGR block | Pf growth 96h
O=C(CN1CCCCC1)N1c2ccccc2Oc2ccccc21 | -19% | -17 | -9% | -2 | 4% | ?
CC(=O)O[C@H]1[C@H]2O[C@]23[C@@H]2CC[C@@H]4C[C@@H](O)CC[C@]4(C)[C@H]2CC[C@]3(C)[C@H]1c1ccc(=O)oc1 | · | -15 | · | -12 | · | ·
CN(C)/C=C/C(=O)c1cnc(-c2ccccc2Cl)s1 | 247% | 87* | 9% | 45* | -23% | 121%
CC(=O)Nc1cn(-c2ccccc2)nc1-c1ccccc1 | 7% | -11 | · | 2 | 6% | 68%
CC(C)c1ccc(CN(C(=O)/C=C/c2ccco2)C2CCS(=O)(=O)C2)cc1 (configuration not stated) | 4% | 13 | 3% | 7 | 3.5µM* | 15%
Cc1nn(-c2ccccc2)nc1-c1nnc(-c2ccc(C(F)(F)F)cc2)o1 | 0.26µM* | 2 | -2% | -1 | 28% | ?
Cc1ccc(N2C(=O)C3C4C=CC(CNC(=S)Nc5cccc(Cl)c5)(O4)C3C2=O)cc1 (configuration not stated) | 1% | -6 | 0% | -5 | 4µM* | ?
CCN(CC)c1ccc(N=Cc2ccc([N+](=O)[O-])o2)cc1 | 1.7µM* | 139* | -37% | 57* | 35µM* | 2.9µM*
CCOc1ccc(-n2cnc3sc4c(c3c2=O)CCCC4)cc1 | 11% | 22 | -9% | 12 | -24% | 19%
O=S(=O)(c1ccc(NC(=S)NC2CC2)cc1)N1CCOCC1 | 23% | -4 | 1% | -3 | 16µM* | -10%
CCOc1cc(C2c3c(oc4ccc(F)cc4c3=O)C(=O)N2Cc2ccco2)ccc1O (configuration not stated) | · | · | · | · | -34% | ·
CCN(CC)c1ccc2nc3c4ccccc4c(=O)cc-3oc2c1 | 25% | 65* | 1% | 52* | -5% | -1%
N/C(=N\OC(=O)/C=C/c1ccccc1)c1ccccc1 | · | 92* | -184% | 35* | -2% | 5%
COc1cc(/C=C/C(=O)c2ccc([N+](=O)[O-])o2)ccc1O | 13µM* | · | · | · | 3.2µM* | ?
O=C(CNS(=O)(=O)c1ccc2ccccc2c1)OCc1nnc(-c2ccccc2)o1 | · | 22 | -74% | 32* | -4% | 97%
COc1ccccc1CNC(=O)C1CCCN(c2nn3cc(-c4ccc(F)cc4)nc3s2)C1 (configuration not stated) | · | · | · | · | 0% | ·
Nc1c(-c2ccccc2)cnc2c(-c3ccccc3)cnn12 | 230% | 130* | -7% | 52* | 0% | 477%
OCCN1CCN(CC(O)C(F)(F)F)CC1 (configuration not stated) | 4% | -14 | 6% | -3 | -5% | 0%
O=C(CO/N=C/c1ccccc1)N1c2ccccc2Oc2ccccc21 | 12µM* | 3 | 22% | -1 | 0% | ?
COc1cc(NC(C)C(=O)N2CC(C)OC(C)C2)cc(OC)c1 (configuration not stated) | 4.7µM* | -21 | 0% | -4 | -9% | ·
Cc1nc(-c2ccccc2)nc2[nH]c(-c3ccccc3)cc(=O)c12 | · | 52 | 2% | -3 | -4% | ·
CCOc1ccccc1NC(=O)CN(C)S(=O)(=O)c1ccc2[nH]c(=O)oc2c1 | 8% | 0 | 23% | 9 | 14% | -13%
Cc1c(C(=O)Nc2cc(S(=O)(=O)N3CCOCC3)ccc2N2CCOCC2)oc2ccccc12 | 10µM* | -10 | · | -2 | 4% | ?
Clc1ccc(Nc2c(-c3ccccc3Cl)nc3ccc(Cl)cn23)cc1 | · | · | · | · | -8% | ·
CC(C)c1ccc(NC(=O)c2cc(S(=O)(=O)NCc3ccccc3Cl)ccc2F)cc1 | · | · | · | · | 0% | ·
SMILES | Pf growth 48h | Shiga inhibitor | NS1 function inh | Cycloheximide cs | Sm TGR block | Pf growth 96h
COc1ccc(-c2ccc(SCC(=O)N3CC(=O)Nc4ccccc43)nn2)cc1 | -11% | 35* | 3% | 21* | 28% | -15%
O=C1C(Cc2ccccc2)C(c2ccccc2)N1c1ccccc1 (configuration not stated) | ? | -17 | 12% | -3 | -22% | 10µM*
COc1cc(C2C=C(C34CC5CC(CC(C5)C3)C4)NC(=S)N2)cc(OC)c1OC (configuration not stated) | · | -9 | 7% | 2 | 5% | 1µM*
Cc1ccc2c(c1)nnn2C1CCN(CC(=O)Nc2ccc3c(c2)OCCO3)CC1 | -28% | 22 | -17% | 26* | -8% | -11%
Cc1ccccc1-n1c(SCC(=O)Nc2ccccc2)nc2nc3c(cc2c1=O)CCCC3 | ? | -10 | ? | -3 | -2% | 46%
C=CCNc1oc(-c2ccc(OC)cc2)nc1C#N | 45% | 78* | -18% | 43* | -27% | 18%
CC1CCc2c(sc3[nH]c(=S)n(C)c(=O)c23)C1 (configuration not stated) | ? | -5 | -1% | 8 | 4% | 30%
O=c1cc(CN2CCN(c3ccccc3F)CC2)c2cc(O)c(-c3ccccc3)cc2o1 | 2.6µM* | 18 | 13% | -2 | -7% | 2.3µM*
Cc1csc(NC(=O)CSc2nnc(-c3ccoc3C)o2)n1 | -9% | 70* | 9% | 41* | -14% | 134%
COc1ccc2cc(C(=O)c3ccccc3)c(=O)oc2c1 | 74% | 94* | -99% | 45* | 4% | 128%
CCN(c1ccc(OC)cc1)S(=O)(=O)c1nnc(NC(=O)c2ccccc2C)s1 | · | · | · | · | -1% | ·
Fc1cccc2sc(Nc3nc4c(F)cccc4s3)nc12 | 72% | 38* | 16% | 63* | -3% | ?
NS(=O)(=O)c1ccc(-c2ccc(/C=N/NC(=O)c3ccccc3O)o2)cc1 | ? | 32 | 2% | 8 | -16% | 18%
CCOc1ccc2nc(SCc3ccc(C(=O)OC)o3)[nH]c2c1 | 40% | 44* | -6% | 28* | 0% | 29%
CCOc1ccc(CN2CCN(Cc3ccc4c(c3)c3ccccc3n4CC)CC2)cc1 | · | · | · | · | -15% | ·
O=C(O)/C(=C\c1ccc(O)cc1)c1cccc2ccccc12 | · | · | -9% | · | · | ·
Cc1cc(C(=O)Oc2cccnc2)ccc1[N+](=O)[O-] | 5% | -3 | -12% | 8 | -35% | 3.7µM*
CN(C)c1ccc(/C=C2\C(=O)NC(=O)N(CCc3ccc(F)cc3)C2=O)cc1 | -4% | -4 | -31% | -1 | 4µM* | ?
CC(C)Cn1c(N)c(C(=O)COC(=O)c2cc(C3CC3)nc3ccccc23)c(=O)n(C)c1=O | 5.2µM* | -6 | -2% | -3 | -1% | 12µM*
